Each structure is given as a SMILES string. Records with an inconclusive call do not appear. Calls of active or inactive are those of the source. Calls follow the shape of the dose curve; as a rule, active = well fitted curve in either direction with a large enough effect (not every such curve was filed as active); inconclusive = small, poorly fitted or top-dose-only effect, or another doubt; inactive = flat fitted curve, though single readings scatter.
% is scaled to controls: 0 for no effect and ±100 for the full control effect.

This assay in a line: Stat Signaling Pathway (AID 446).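 Also: ME-180 cervical cancer cells given 40 pM IL-6 alongside compound; SIE-controlled beta-lactamase reporter measured as 460/530 nm FRET emission ratio.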 Conditions: ME-180 (cervical carcinoma) SIE beta-lactamase reporter, IL-6 stimulated, 5 h; at 17.2 µM (top of the series) unless noted. The method, boiled down: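 IL-6/STAT signaling read in ME-180 cells via an SIE beta-lactamase reporter. Stimulus was 40 pM IL-6 (its AC50) for 5 hrs, so both activation and inhibition register.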
As for `Cc1cccc(-n2ncc3c(NCCN4CCOCC4)ncnc32)c1`, the activity, negative = inhibition is 4.97% (inactive). `CCN(CC)CCN1C(=O)C(=O)/C(=C(/O)c2ccc(OC(C)C)cc2)C1c1ccncc1` (stereo not given): the activity, negative = inhibition was -2.31% (inactive). As to `Cc1cc(C)n(-c2nnc(C)n2/N=C/c2ccco2)n1`, the activity, negative = inhibition is 2.31% (inactive). For `CCn1c(SCC(=O)NC2CCCCC2C)nnc1-c1ccc(OC)cc1` (stereo not given) the value was -7.61% (inactive); for `CCOP(=O)(c1ccccc1)c1nc(-c2ccc(F)cc2)oc1N1CCCCC1` (stereo not given), 4.79% (inactive); for `Cc1nc2c(o1)CCc1ccccc1C2O` (stereo not given), 5.73% (inactive). For `CC1N(O)C(c2ccc(Cl)cc2Cl)N(O)C1(C)C` (stereo not given) the value was 2.16% (inactive); for `COc1ccc(C2/C(=C(/O)c3cnn(-c4ccccc4)c3C)C(=O)C(=O)N2CCN(C)C)cc1OC` (stereo not given), -4.43% (inactive); for `COc1ccc(OC)c(C2/C(=C(/O)c3cnn(-c4ccccc4)c3C)C(=O)C(=O)N2CCN(C)C)c1` (stereo not given), 3.03% (inactive). For `CSc1nc(C)cc(OCCNS(=O)(=O)c2cc(C)ccc2C)n1` the value was 1.66% (inactive); for `CN1CCN(CCCCOc2ccc(F)cc2)CC1`, -0.445% (inactive). As to `COc1cccc(N2CCN(C3CC(=O)N(c4cccc(Cl)c4)C3=O)CC2)c1` (stereo not given), the activity, negative = inhibition was -13.6% (inactive). With `C=CCOc1nc2c(c(=O)n(Cc3ccc(Cl)c(Cl)c3)c(=O)n2C)n1C`, the activity, negative = inhibition was 7.85% (inactive). For `COC(=O)CNC(=O)c1c(C)cc(=O)oc1C` the value was 5.86% (inactive); for `COc1ccc(-c2onc(C)c2-c2ccccc2)c(O)c1`, -25.2% (inactive). For `Cc1nnc(N2CCOCC2)c2ccccc12` the value was 5.08% (inactive). As for `CCOc1cccc(C2C(C#N)=C(N)Oc3cc(C)oc(=O)c32)c1OCC` (stereo not given), the activity, negative = inhibition was -12.7% (inactive). For `O=C1C2ON(c3ccccc3)C(c3ccncc3)C2C(=O)N1c1ccccc1` (stereo not given) the value was 1.91% (inactive); for `COc1ccccc1-c1nnc2sc(COc3ccccc3)nn12`, -10.5% (inactive); for `CCCCOC(=O)c1ccc(NC(=O)CSc2nncn2C)cc1`, 4.52% (inactive).

Consider `O=C(Nc1ncn[nH]1)c1c(Cl)ccc(Cl)c1Cl`, for which the activity, negative = inhibition is -0.714% (inactive).

For `Cn1c(Cn2cnc3ccccc32)nc2ccccc21`, the activity, negative = inhibition was -2% (inactive). In the case of `Nc1nnnn1N=C1CCCCC1`, the activity, negative = inhibition was -8.04% (inactive).

For `Cc1cc2c(c(=O)n1Cc1cccnc1)C(c1ccccc1)C(C#N)=C(N)O2` (stereo not given), the activity, negative = inhibition was -17% (inactive). As for `Cc1ccc2cc(CN(C(=O)c3ccco3)c3ccccc3)c(=O)[nH]c2c1`, the activity, negative = inhibition was -2.89% (inactive). For `COc1ccccc1-n1c(=O)c2c3c(sc2n2c(SC)nnc12)CCC3` the value was 14.3% (inactive); for `CC(=O)OCC(=O)[C@H]1CC[C@H]2[C@@H]3CC=C4C[C@@H](O)CC[C@]4(C)[C@H]3CC[C@]12C`, -2.21% (inactive); for `COc1cccc(N2CCN(c3ncnc4c3[nH]c3ccc(F)cc34)CC2C)c1` (stereo not given), -104% (active).

Consider `CC(C)Oc1ccc(Cc2c(O)nc(NCCCN(C)C)[nH]c2=O)cc1`, for which the activity, negative = inhibition was 4.27% (inactive).

As to `O=C1NC2c3ccccc3C(=O)N2c2c1cnn2-c1ccccc1` (stereo not given), the activity, negative = inhibition is -7.17% (inactive). For the molecule `CC(=O)C1=C(O)C(=O)N(c2cccc(C(=O)O)c2)C1c1ccc(F)cc1` (stereo not given), the activity, negative = inhibition was 4.06% (inactive). For `O=C1CCc2nc3ccccc3c(=O)n2N1` the value was -4.8% (inactive).

For the molecule `CN1C(=O)NC(c2ccccc2)C2=C1CN(Cc1ccccc1)C2=O` (stereo not given), the activity, negative = inhibition is -9.01% (inactive). As for `CC1(C)Cc2c(C#N)c(SCc3nc4ccccc4[nH]3)nc(N3CCOCC3)c2CO1`, the activity, negative = inhibition was -16.1% (inactive).

With `CCC(=O)Nc1nc2ccccc2n1CCN(C)C`, the activity, negative = inhibition is 10.7% (inactive). As for `CCC(NC(=O)Nc1nccs1)(C(F)(F)F)C(F)(F)F`, the activity, negative = inhibition was -6.36% (inactive). As to `CN(C1CCS(=O)(=O)C1)S(=O)(=O)c1cccc2nsnc12` (stereo not given), the activity, negative = inhibition was 1.43% (inactive). As to `CCOCCn1c(SC)nc2c1c(=O)[nH]c(=O)n2C`, the activity, negative = inhibition was -1.1% (inactive).

With `O=C(C1CC1(c1ccccc1)c1ccccc1)N1CCOCC1` (stereo not given), the activity, negative = inhibition was 0.797% (inactive). Turning to `CCOC(=O)CSc1nc(N2CCOCC2)c2c(c1C#N)CC(C)(C)N(C)C2`, the activity, negative = inhibition is 1.11% (inactive).
